NPR1 activator: GC-A stimulated cGMP production enhancers – HEK293 GC-A cells, cGMP TR-FRET, EC30 ANP, primary screen; 0% at EC30 ANP, 100% saturating ANP; activation, % at 10 µM; hit rate 0.14% among 370,000; in the data active = activation above about 40%
HSF1 inhib: HSF1 inhibitors in luciferase reporter cells, primary screen, cell-based, NIH3T3, luminescence. hit rate 0.77% among 300,000. NIH3T3-HGL HSE-luciferase, MG132-induced, luminescence 8 h; active compounds read low. activity change, negative = inhibition, % at 7.5 µM (by protocol). AID 2098, 2009;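 active = more than half of replicate wells show activity change below -50%, luminescence cut by over half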;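 also: luciferase reports HSF-1 transcriptional activity via heat shock element; 0% = median of DMSO wells and -100% = zero luminescence signal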
GC-B act: human GC-B receptor activators, primary screen, HEK293 GC-B cells, cGMP TR-FRET, EC30 CNP; hit rate 0.11% among 370,000; 0% at EC30 CNP, 100% saturating CNP; Atrial natriuretic peptide receptor 2 (Homo sapiens), P20594; activation, % at 10 µM;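 active = activation at 10 µM reaching about 35% in either raw or pattern-adjusted values, limit read from the data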
HSF-1 act: HSF-1 activators, primary screen, NIH3T3-HGL cells, MG132 stress, luminescence, single point; NIH3T3-HGL HSF-1 luciferase reporter, 8 h; 100% = twice DMSO control signal; activation, % at 9 µM; hit rate 1.7% among 300,000;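 active = mean replicate activation of at least 50% with a set share of replicates each reaching 50%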;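 also: 0% = median of the neutral control wells and 100% = twice that signal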
aDG glyco act: activators of alpha-DG glycosylation, primary screen, uHTS, Pro5-aDG cells, AlphaScreen; activation, % at 10 µM; hit rate 0.22% among 360,000; alpha-DG glycosylation AlphaScreen (IIH6); 0% Pro5, 100% B10-LARGE cell signal; AID 624168, 2012;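 active = activation of at least 8% versus controls, or a plate z-score of at least 8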;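 also: Pro5 are CHO cells carrying HIG-tagged alpha-DG that lacks glycosylation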
DYRK1A inh: rat Dyrk1A kinase inhibitors, primary screen, biochemical, single point, plate reader; Dual specificity tyrosine-phosphorylation-regulated kinase 1A (Rattus norvegicus), Q63470; ADP-Glo luminescence, NFATc1 peptide; inhibition, % at 12.5 µM; hit rate 0.43% among 310,000; AID 504441, 2011; in the data active = inhibition above about 50%;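 also: plate controls were vehicle with enzyme for no effect and no enzyme for full effect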
* marks the source's active call; other numbers are inactive results; x = no result given. Sampled rows, rich in hits. Any-hit rate of the full collection: about 2.5%.

SMILES	NPR1 activator	HSF1 inhib	GC-B act	HSF-1 act	aDG glyco act	DYRK1A inh
CCOc1ccc(OCc2cccc(C(=O)O)c2)cc1	2	-93*	-5	-94	0	-3
CCNC(=O)CC1C(=O)N(c2ccccc2)C(=O)N1CCc1ccc(OC)cc1 (stereo unspecified)	0	-5	-5	7	0	-2
CCOc1ccccc1-c1nc(CN2CCCC2c2nccs2)c(C)o1 (stereo unspecified)	1	x	-2	x	1	-1
O=[N+]([O-])c1cccnc1N1CCC(c2cc(-c3ccc(Cl)cc3Cl)n[nH]2)CC1	13	1	-8	8	0	16
COc1ccc(N2C(=O)c3ccccc3NC2c2ccc(OC)c(Cn3cc([N+](=O)[O-])cn3)c2)cc1 (stereo unspecified)	-11	-68*	-3	-75	0	-1
Cc1ccc(C2=NN(C(=O)c3cccs3)C(c3ccccc3O)C2)cc1 (stereo unspecified)	-6	54	-11	80*	1	-6
O=C(NNC1=NCCCCC1)Nc1ccc(Cl)cc1	-2	3	3	11	0	-2
CC(C)OCCCN1C(=O)c2[nH]nc(-c3ccccc3O)c2C1c1cccc(Cl)c1 (stereo unspecified)	-15	13	-12	-1	0	4
O=C(Nc1nnc(C2CCCCC2)s1)C1CC(=O)N(c2ccc(F)cc2)C1 (stereo unspecified)	0	-3	-3	17	0	-6
O=C(COc1ccccc1)Nc1nc(-c2ccc(S(=O)(=O)N3CCOCC3)cc2)cs1	2	-3	7	-3	0	11
CCOC(=O)C1=C(c2ccccc2)NC(N)=NC1c1ccc(OCc2ccc(Cl)cc2)c(OC)c1 (stereo unspecified)	2	38	0	71*	0	-4
CCN1CCN(Cc2ccc(NC(=O)c3ccc(C)c(NC(=O)c4nccnc4N)c3)cc2C(F)(F)F)CC1	0	-43	0	-53	0	-2
Cc1ccc2[nH]c3c(NCc4ccco4)ncnc3c2c1	5	9	3	25	4.7*	17
Cc1c(C(=O)Nc2ccc3c(c2)CCC3)cccc1[N+](=O)[O-]	-2	19	-3	57*	0	1
NS(=O)(=O)c1ccc(CNC(=O)c2ccccn2)cc1	0	-6	-3	0	0	4
CC12CN(C(=S)Nc3ccccc3)CC(C)(CN(C(=S)Nc3ccccc3)C1)C2=O	-4	28	-6	74*	0	-6
O=[N+]([O-])c1ccc(COc2cccc3cccnc23)cc1	-4	24	2	59*	0	-4
O=C(N/N=C/C=C\c1ccccc1[N+](=O)[O-])c1cc(-c2ccc3ccccc3c2)n[nH]1	-3	14	2	64*	0	-2
COc1ccc(-c2nnc(SCc3ccccc3F)o2)cc1OC	3	20	1	15	0	-6
CCCCN(C)C(=O)C(Cc1ccccc1)NS(=O)(=O)c1ccc2c(c1)c(=O)n(C)c(=O)n2C (stereo unspecified)	-1	2	47*	7	0	4
Brc1ccc(COc2cccc3cccnc23)cc1	-7	40	-6	65*	0	x
Nc1cccc2c1C(=O)N(C(=O)c1ccc(S(=O)(=O)N3CCCCCC3)cc1)C2=O	3	-9	0	3	0	6
COCCn1c(C)cc(C2=NNC(=NC3CC3)SC2)c1C	2	-64*	3	-67	0	0
Cc1ccc2cc(/C=C/C(=O)c3ccco3)c(Cl)nc2c1	4	68	-11	119*	0	x
COCCNC(=O)Cn1cnc2sc(C)c(S(=O)(=O)N3CCN(c4ccccc4OC)CC3)c2c1=O	-1	-13	-1	-6	0	2
SMILES	NPR1 activator	HSF1 inhib	GC-B act	HSF-1 act	aDG glyco act	DYRK1A inh
Cc1cc(N2CCN(c3ccc(F)cc3)CC2)nc2cc(O)ccc12	11	-55*	-4	-64	0	-5
CC(C)(C)c1ccc(C(=O)Nc2ccc(CC(=O)O)cc2)o1	4	-59*	2	-64	0	-2
CCOC(=O)c1ccc(NC(=O)C2(c3ccccc3)CCCC2)cc1	-5	-3	-2	-4	0	-2
Clc1ccc(CSc2nc3ccncc3[nH]2)cc1	1	23	-1	56*	0	9
Cc1nnc(SC(C)C(=O)NC2CCCCC2)s1 (stereo unspecified)	0	x	3	x	0	-6
CC(C)(C)OC(=O)N1Cc2ccccc2C[C@H]1C(=O)NCC(=O)Nc1ccc2c(c1)OCCO2	0	-64*	-2	-63	0	-4
Cc1sc2ncnc(OCC(=O)N3CCN(S(=O)(=O)c4ccccc4)CC3)c2c1C	-5	2	2	-19	0	17
O=C(Nc1c(C(=O)N2CCC(N3CCCCC3)CC2)oc2ccccc12)c1ccc(F)cc1	1	-2	-5	20	0	0
Oc1cc(NCc2cccnc2)ccc1-c1nc2ccccc2o1	10	31	-8	59*	0	0
CC(C)(C)C(=O)Cn1ncc(Cl)c(Cl)c1=O	42*	0	-8	15	0	23
Cc1ccc(NC(=O)Cn2c(CCC(=O)O)ccc2-c2cccs2)cc1	2	39	-1	62*	0	-3
c1ccc(Nc2nc3ccccc3o2)cc1	3	24	-4	43	0	5
O=C(CN1C(=O)c2ccccc2S1(=O)=O)c1ccc(F)cc1	4	-37	2	-43	0	-1
CSc1ccc(CN(C)Cc2cc(=O)oc3c(C)c(C)ccc23)cc1	-5	-69*	1	-75	0	2
NCCCCCc1cn([C@@H](CO)C(=O)NCCCCCCCCCCC(=O)N2CCNCC2)nn1	2	x	1	x	0	-2
CCC1CCCCN1CCCNC(=O)Cn1c2ccccc2c2nc(=O)cc(C)n21 (stereo unspecified)	-1	40	-1	64*	0	-6
Cc1ccnc(NC(=O)/C=C/c2cccs2)c1	0	17	-1	42	0	25
Cc1ccc(NC(=O)C2CCCCC2)c(O)c1	x	0	x	3	x	x
O=C(CSc1ccc(Cl)cc1)Nc1cccc(NC(=O)c2ccco2)c1	-8	5	-3	7	0	2
Cc1cc(C)c(C(=O)CC2(O)C(=O)Nc3ccccc32)cc1C (stereo unspecified)	-2	6	-3	11	0	5
COc1ccccc1/C=C/C(=O)Oc1cccc2cccnc12	5	11	1	20	0	0
CC(=O)N(c1ccc2oc(=O)sc2c1)S(=O)(=O)c1ccc(C(=O)O)cc1	4	-60*	1	-65	0	-2
Nc1ccc(C23CC4CC(CC(O)(C4)C2)C3)cc1	3	-78*	4	-80	1	2
COc1ccc(-n2nc(C(=O)NCC(=O)N3CCOCC3)c3ccccc3c2=O)cc1Cl	5	13	2	56*	0	1

Screening results: PubChem, several laboratories
